Screens as filed in PubChem.
Only some compounds are listed: those with a hit (about 1.7% of all), similar ones and a draw of the others.
GLP-1R agonist = qHTS of GLP-1 Receptor Agonists. Glucagon-like peptide 1 receptor (Homo sapiens), P43220. hit rate 0.007% among 380,000. HEK293 GLP-1R CRE-luciferase, luminescence, 4-6 h; cells express a hypersensitive GLP-1R form. Potency, µM (top dose mostly 45.6 µM), hits mostly activators
Target sequence (P43220 whole entry, looked up): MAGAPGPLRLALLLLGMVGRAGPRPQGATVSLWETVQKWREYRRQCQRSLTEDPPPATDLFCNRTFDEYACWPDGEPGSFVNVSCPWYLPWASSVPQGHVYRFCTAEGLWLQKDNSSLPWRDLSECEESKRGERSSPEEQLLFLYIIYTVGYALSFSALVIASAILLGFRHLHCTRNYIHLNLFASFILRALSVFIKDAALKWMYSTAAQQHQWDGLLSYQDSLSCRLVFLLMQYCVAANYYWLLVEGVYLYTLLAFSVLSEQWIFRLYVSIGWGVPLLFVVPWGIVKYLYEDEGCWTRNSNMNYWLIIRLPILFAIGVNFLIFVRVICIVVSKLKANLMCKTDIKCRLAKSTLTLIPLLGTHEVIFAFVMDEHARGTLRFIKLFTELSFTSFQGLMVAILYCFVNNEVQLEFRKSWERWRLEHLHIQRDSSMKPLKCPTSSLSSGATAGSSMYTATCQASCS
GLP-1R inv ag = qHTS of GLP-1 Receptor Inverse Agonists (Inhibition Mode); Glucagon-like peptide 1 receptor (Homo sapiens), P43220; HEK293 GLP-1R CRE-luciferase, luminescence, 24 h; GLP-1R form is constitutively active; Potency, µM (titrated, usually from 38.3 µM), usual class: inhibitors; hit rate 1.6% among 410,000; note: nearly all actives have a fitted effect of over 55% in size
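Assay principle: reduced luminescence from a cAMP-responsive reporter in HEK293 cells co-expressing a constitutively active GLP-1R. Conditions: 24 hr compound incubation, 37 deg C, 5% CO2.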
GLP1R cytotox = qHTS of GLP-1 Receptor Inverse Agonists: Cytotox Screen; HEK293 cAMP-luciferase reporter cells, luminescence, 24 h; Potency, µM (top dose mostly 38.3 µM), hits mostly inhibitors; hit rate 0.13% among 410,000; AID 624418, 2012;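 note: loss of luciferase light is scored as toxicity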
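Step one: seed cells (200 cells/uL, DMEM with 10% Nu serum, 1% pen-strep). Step two: 12-hour incubation at 37 deg C. Step three: pin 23 nL compound, incubate 24 hr. Step four: add luciferase reagent, read luminescence 12 min later.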
Of the large screens only hits and unclear results are named; the others gave an inactive call. Calls come from the whole dose curve; as a rule, active = well fitted curve in the direction sought with a large enough effect; inconclusive = small, poorly fitted or top-dose-only effect, or another doubt; inactive = no such curve, though single readings can be large; an effect the other way counts as inactive or inconclusive.

CCN(CC(=O)NC(C)(C)C)C(=O)CN1c2cccc3cccc(c23)S1(=O)=O	GLP-1R inv ag inconclusive
COc1cc(OC)cc(C(=O)Oc2c(CN3CCOCC3)cc(Cl)c3cccnc23)c1	GLP-1R inv ag 10µM, GLP1R cytotox inconclusive
CCCCN(CCCNC(=O)c1ccc(Sc2ccc(Cl)cc2)c(NC(C)=O)c1)c1ccccc1	GLP-1R inv ag inconclusive (no result: GLP-1R agonist)
CCC1=NN(C(=O)Cc2ccc([N+](=O)[O-])cc2)C(O)(C(F)(F)F)C1 (stereo not given)	none
CCOc1ccc(NC(=O)c2ccc(F)c(S(=O)(=O)N(Cc3ccc(C(=O)OC)cc3)Cc3ccc(OC)c(OC)c3)c2)cc1	none (no result: GLP-1R agonist)
CCCS(=O)(=O)NC(=O)C1(C)CCN(C(=O)c2ccc(C(F)(F)F)cc2)C1 (stereo not given)	none
COc1ccc(S(=O)(=O)NCc2cccn2Cc2cc(C)ccc2C)cc1OC	none (no result: GLP-1R agonist)
O=C(C1COc2ccccc2O1)N1CCN(Cc2ccc(Br)cc2F)CC1 (stereo not given)	GLP-1R inv ag 11µM
COc1ccc(OCCOC(=O)CNC(=O)c2ccc(F)cc2)cc1	none
COc1cc(CN2CCN(S(=O)(=O)c3ccccc3)CC2)cc(OC)c1OC	none
O=C(NCc1ccc2c(c1)OCO2)c1c(-c2ccccc2)sc2ccccc12	none
CCOc1ccc(NC(=O)CN(C)C(=O)c2c(C)nn(Cc3ccccc3Cl)c2C)cc1OCC	none
CC1CCCCC12NC(=O)N(CC(=O)Nc1sccc1C(N)=O)C2=O (stereo not given)	none
COCCCNC(=S)N/N=C/c1ccc(O)cc1O	none
CCOc1ccc(CN(C(=O)c2cc(=O)c3cc(Cl)ccc3o2)C2CCS(=O)(=O)C2)cc1 (stereo not given)	none (no result: GLP-1R agonist)
COc1ccccc1CNC(=O)C12CC3CC(CC(C3)C1)C2	GLP-1R inv ag 11.2µM
O=c1c2ccccc2sc2ccc(NCCCN3CCOCC3)cc12	GLP-1R inv ag inconclusive
Cc1ccn2c(NC(=O)c3cccs3)c(-c3ccccc3)nc2c1	none
COc1cccc(CN(C)Cc2nc(Cc3ccccc3Cl)no2)c1	GLP-1R inv ag inconclusive
c1ccc2[nH]c(-c3cscn3)nc2c1	none
CCc1nc2ccccc2n1CCCCOc1ccc(Cl)cc1	GLP-1R inv ag inconclusive (no result: GLP-1R agonist)
COc1ccc(C(=O)Nc2ccc(C)cn2)c(OC)c1	GLP-1R inv ag 2µM
O=C(Nc1ccc(F)cc1)Nc1ccc(S(=O)(=O)N2CCCC2)cc1	GLP-1R inv ag 8.9µM
CCc1ccc(CNC(=O)CCCn2ccc3cc(S(=O)(=O)N4CCCC4)ccc32)cc1	GLP-1R inv ag 8.9µM (no result: GLP-1R agonist)
CN(CCC#N)c1ccc(C=C(C#N)c2ccc(Br)cc2)cc1	GLP-1R inv ag 10µM, GLP1R cytotox inconclusive
Clc1ccc2c(c1)C(C1=NCCN1)c1ccccc1CS2 (stereo not given)	GLP-1R inv ag 3.16µM, GLP1R cytotox inconclusive
Cc1ccc(C(C)C)c(OCC(=O)Nc2ccc3c(c2)nc(CCN2CCCCC2)n3C)c1	GLP-1R inv ag 8.9µM
CC(C)C[C@H]1CN(CCCC[C@@H]2CNC(=O)C(=O)N2CC2CCCCC2)C(=O)C(=O)N1CCC1CCCCC1	none
Cc1cccc(N2C(=O)CS(=O)(=O)C23C(=O)N(C)c2ccccc23)c1 (stereo not given)	none
CC(C)(C)c1ccc(C(=O)NCC(c2cccs2)S(=O)(=O)c2cccs2)cc1 (stereo not given)	GLP-1R inv ag inconclusive (no result: GLP-1R agonist)
Cc1cc(C)n2nc(N)c(N=Nc3ccc4c(c3)OCO4)c2n1	none
CCO[C@@H]1OC(C(=O)Nc2ccccc2)=C[C@H](c2ccc(C(F)(F)F)cc2)[C@H]1CCCO	GLP-1R inv ag 4.5µM
CCn1c(SCC(=O)Nc2cc(Cl)ccc2OC)nc2c([nH]c3ccccc32)c1=O	none
CN(C)C=NC(=O)c1[nH]c2ccc(Cl)cc2c1-c1ccccc1	GLP-1R inv ag 11.2µM, GLP1R cytotox inconclusive
C=CCC(NC(=O)N(C)C)(C(C)=O)C(=O)OC (stereo not given)	none (no result: GLP-1R agonist)
CCN(CC)C(C(=O)Nc1ccc(C(C)C)cc1)c1ccc2c(c1)OCO2 (stereo not given)	GLP-1R inv ag 7.1µM, GLP1R cytotox inconclusive
CN(CCCNC(=O)C1CCC(CNS(=O)(=O)c2ccccc2)CC1)Cc1ccccc1 (stereo not given)	GLP-1R inv ag 3.5µM
COc1ccc(CNC(=O)c2ccc(NC(=O)N3CCCCc4ccccc43)cc2)c(OC)c1	GLP-1R inv ag 11.2µM (no result: GLP-1R agonist)
CC1CC(C)CN(S(=O)(=O)c2ccc(NC(=O)CN3CCCCCC3)cc2)C1 (stereo not given)	GLP-1R inv ag 11µM, GLP1R cytotox inconclusive
COc1ccc(C)cc1NC(=O)N1CCCn2nc(C)cc21	none (no result: GLP-1R agonist)
COc1ccc(Oc2ccccc2/C=N/O)cc1	GLP-1R inv ag 1µM
Cc1oc2c(c1C(=O)c1ccccc1)C(=O)C(=O)c1ccccc1-2	GLP-1R inv ag 4.47µM, GLP1R cytotox inconclusive
c1ccc(-n2cc(CN3CCCC(CN4CCCC4)C3)c(-c3ccc4c(c3)OCO4)n2)cc1 (stereo not given)	GLP-1R inv ag 10µM, GLP1R cytotox inconclusive
Cc1ccc(S(=O)(=O)N2CCN(CC(=O)Nc3ccc(N4CCOCC4)cc3)CC2)cc1C	none
O=C(CC(=O)NC1CCCCC1)N/N=C/c1ccccc1[N+](=O)[O-]	none
CCOC(=O)c1[nH]c2ccc(Cl)cc2c1-c1ccccc1	none
O=C1Cc2ccccc2C(=O)N1	none
CCc1ccc(NC(=O)c2ccc(F)c(S(=O)(=O)NCC3COc4ccccc4O3)c2)cc1 (stereo not given)	GLP-1R inv ag 5µM, GLP1R cytotox inconclusive
CCOC(=O)c1ccc(NC(=O)c2c(-c3c(F)cccc3Cl)noc2C)cc1	GLP-1R inv ag inconclusive (no result: GLP-1R agonist)
CCc1nc2c(OCC(N)=O)cccn2c1N(C)C(=O)C(C)C	none
Cc1ccn2c(NC(C)(C)C)c(-c3cccs3)nc2c1	GLP-1R inv ag 10µM, GLP1R cytotox inconclusive
Oc1ccccc1N1CCN(c2ncnc3scc(-c4ccc(F)cc4)c23)CC1	GLP-1R inv ag inconclusive
COc1cccc(Cn2c(=O)ccc3ccccc32)c1	none
Cc1cc(N2CCN(Cc3nc(-c4ccc(F)cc4)oc3C)CC2)cc(C)n1	GLP-1R inv ag 4.47µM
CCc1ccc(-n2c(=O)c3cccnc3n2CC(=O)NCc2ccc(F)cc2)cc1	none (no result: GLP-1R agonist)
COc1ccc(C2CC(O)(c3ccccc3)Oc3cc(OC)c(OC)c(OC)c32)cc1 (stereo not given)	GLP-1R inv ag inconclusive
O=C1N[C@@H](Cc2c[nH]c3ccccc23)COC(=O)[C@H](Cc2ccc(F)cc2)C/C=C\C[C@@H]1CC(=O)N(CCO)Cc1ccccc1	none
CCn1c(SCC(=O)NC2CCCC2)nnc1C(C)C	none
CN(CCC#N)c1ccc(/C=C(\C#N)c2ccccn2)cc1	GLP-1R inv ag inconclusive
Cc1ccc2oc(-c3cc(NC(=O)CC(C)C)ccc3Cl)nc2c1	none (no result: GLP-1R agonist)
Cc1ccc(CN2CCC(Oc3cccc(C(=O)N(C)CCN(C)C)c3)CC2)cc1C	GLP-1R inv ag 3.98µM, GLP1R cytotox inconclusive
COc1ccc(Cn2c(C(=O)O)c(CNC3CCCCCC3)c3ccc(OC)cc32)cc1	none
C[C@H](/C=C/[C@H](C)C(C)(C)O)[C@H]1CC[C@H]2/C(=C/C=C3C[C@@H](O)C[C@H](O)C3)CCC[C@]12C	none (no result: GLP-1R inv ag, GLP1R cytotox)
CCCc1nc2ccccc2n1CCc1ccccc1	GLP-1R inv ag 10µM
O=C(/C=C\Nc1ccc2c(c1)OCO2)c1ccc(Cl)s1	none
CC(O)(c1cccc(F)c1)c1nc(-c2cc(F)cc(F)c2)cs1 (stereo not given)	GLP-1R inv ag inconclusive
Cc1ccc(Cl)cc1N1C(=O)CC(Sc2ccccc2N)C1=O (stereo not given)	none
COc1ccc(C(=O)C2CCCN(Cc3cc(Cl)ccc3O)C2)c(OC)c1 (stereo not given)	GLP-1R inv ag inconclusive
CCn1c(CN2CCCCC2)nc2cc(NC(=O)COc3cc(C)ccc3C(C)C)ccc21	GLP-1R inv ag inconclusive (no result: GLP-1R agonist)
CCCCCn1c(=N)n(CC(O)COc2cccc(C)c2)c2ccccc21 (stereo not given)	GLP-1R inv ag 11µM, GLP1R cytotox inconclusive (no result: GLP-1R agonist)
